Screening results: PubChem BioAssay, National Center for Advancing Translational Sciences (NCATS)
This is a sample that favours compounds with a hit; in the whole collection about 0.9% have one here.
GCN5L2 inh: qHTS Assay for Inhibitors of GCN5L2 | Potency, µM (titrated, usually from 58.9 µM), actives largely listed as inhibitors | 390,000 compounds, 0.21% hits | Histone acetyltransferase KAT2A (Homo sapiens), Q92830 | GCN5L2 HAT assay, ThioGlo1 CoA-SH fluorescence
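Fluorescence readout, Ex340nm/Em540nm: ThioGlo1 (50uM final) reacts with free CoA thiol released as 20nM GCN5L2 acetylates H3(1-25) peptide (75uM) using acetyl-CoA (70uM). Compound and enzyme sat 15 min beforehand; 20 min room-temperature reaction.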
TDP1 block: qHTS Assay for Inhibitors of Tyrosyl-DNA Phosphodiesterase (TDP1). recombinant TDP1, AlphaScreen DNA substrate cleavage. Potency, µM (titrated, usually from 130 µM), hits mostly inhibitors. 350,000 compounds, 0.28% hits. AID 485290, 2010; note: nearly all actives have a fitted effect of over 40% in size
Target sequence (Q9NUW8 whole entry, looked up): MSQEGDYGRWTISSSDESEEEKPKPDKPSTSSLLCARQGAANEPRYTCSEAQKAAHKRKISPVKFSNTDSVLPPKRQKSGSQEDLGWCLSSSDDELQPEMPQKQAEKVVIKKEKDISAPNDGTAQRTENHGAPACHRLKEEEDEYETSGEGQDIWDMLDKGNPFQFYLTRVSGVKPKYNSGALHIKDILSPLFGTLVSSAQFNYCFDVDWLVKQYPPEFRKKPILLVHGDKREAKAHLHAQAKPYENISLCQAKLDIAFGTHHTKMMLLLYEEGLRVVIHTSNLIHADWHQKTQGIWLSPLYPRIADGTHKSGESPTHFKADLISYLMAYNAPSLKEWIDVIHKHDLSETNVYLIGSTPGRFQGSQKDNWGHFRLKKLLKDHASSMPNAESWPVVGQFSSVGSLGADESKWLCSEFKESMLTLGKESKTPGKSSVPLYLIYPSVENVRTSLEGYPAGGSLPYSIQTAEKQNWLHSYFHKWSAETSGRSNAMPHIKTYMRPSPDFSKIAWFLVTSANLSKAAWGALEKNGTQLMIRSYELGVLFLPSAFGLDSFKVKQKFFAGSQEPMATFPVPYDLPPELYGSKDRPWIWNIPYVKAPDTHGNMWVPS
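Recombinant E. coli-expressed Tdp1 (1 nM) preincubated with compound 15 min at RT, then 5'-biotin/3'-phosphotyrosine-FITC DNA substrate (15 nM) added for 5 min. AlphaScreen beads (10 ug/ml) added, 10 min RT; tyrosine-FITC cleavage read as signal loss.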
RECQ1 inh-1: qHTS Assay for Inhibitors of RecQ-Like Dna Helicase 1 (RECQ1); Potency, µM (doses to about 57.3 µM), most hits filed as inhibitors; ATP-dependent DNA helicase Q1 (Homo sapiens), P46063; RECQ1 DNA unwinding, red fluorescence kinetic read; 240,000 compounds, 0.54% hits; AID 2549, 2010; note: nearly all actives have a fitted effect of over 30% in size
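RECQ1T1 50 nM; forked duplex (20 bp + 30-nt ss tails) 200 nM, ATP 2 mM final; pH 8.0, 2 mM MgCl2, 2.5 ug/ml poly(dI-dC); 15 min compound preincubation; discontinuous kinetic read over 2 h at RT.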
APE1 inh: qHTS Assay for Inhibitors of the Human Apurinic/apyrimidinic Endonuclease 1 (APE1). recombinant APE1, TAMRA/BHQ-2 abasic DNA cleavage fluorescence. 350,000 compounds, 0.35% hits. Potency, µM (series often up to 65.8 µM), hits mostly inhibitors. DNA repair nuclease/redox regulator APEX1 (Homo sapiens), P27695. AID 2517, 2012; note: nearly all actives have a fitted effect of over 55% in size
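Activity was derived from the fluorescence gain between first and third kinetic reads (60 s intervals, ex 525/em 598 nm) after 50 nM THF-abasic TAMRA/BHQ-2 duplex was added to 0.75 nM APE1 preincubated 15 min with compound.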
LMNA splice mod: qHTS Assay for Modulators of Lamin A Splicing. HeLa LMNA splicing GFP/RFP minigene ratio, 48 h. Potency, µM (top dose mostly 46.1 µM), actives largely listed as inhibitors. 200,000 compounds, 0.01% hits. AID 1487, 2009; active = well fitted inhibition curve with a large enough effect in the signal ratio, with a control signal flat, not every such curve was filed as active; inconclusive = small, poorly fitted or top-dose-only effect, or effect the other way, or a change in a side signal; the % refers to the signal ratio
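S3 HeLa stable clones carrying a lamin A-EGFP splicing minigene plus DsRed2 were seeded at 600 cells/well in Opti-MEM with 2% FBS, pin-dosed and incubated 48 h at 37°C. Acumen cytometry (488 nm) gave the GFP/RFP total-intensity ratio.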
BLM helicase inh: qHTS Assay for Inhibitors of Bloom's syndrome helicase (BLM); RecQ-like DNA helicase BLM (Homo sapiens), P54132; recombinant BLM DNA unwinding, fluorescence dequenching; Potency, µM (highest dose often 56.1 µM), actives largely listed as inhibitors; 350,000 compounds, 0.2% hits; AID 2528, 2010; note: nearly all actives have a fitted effect of over 35% in size
RECQ1 inh conf: Confirmation qHTS Assay for Inhibitors of RecQ-Like Dna Helicase 1 (RECQ1); shares compounds with RECQ1 inh-1; RECQ1 helicase DNA unwinding, fluorescence; Potency, µM (series often up to 229 µM), actives largely listed as inhibitors; 610 compounds, 28% hits; AID 2708, 2010; note: nearly all actives have a fitted effect of over 45% in size
ADP FP counter: Counterscreen for RECQ1 Inhibitors: ADP Fluorescence Polarization Displacement Assay; shares compounds with RECQ1 inh-1; ADP fluorescence polarization displacement counterscreen; Potency, µM (doses to about 228 µM), hits mostly inhibitors; 530 compounds, 27% hits; note: nearly all actives have a fitted effect of over 45% in size
RECQ1 inh-2: Confirmation qHTS Assay for Inhibitors of RecQ-Like Dna Helicase 1 (RECQ1) - Round 2 Cherry Picks. shares compounds with RECQ1 inh-1. recombinant RECQ1 DNA unwinding, red fluorescence. Potency, µM (top dose mostly 119 µM), most hits filed as inhibitors. 1,100 compounds, 15% hits; note: nearly all actives have a fitted effect of over 50% in size
A number is an active result; – = inactive; ? = inconclusive; · = not tested or not shown; [ ] = another dose, or the depositor's remark. Unless noted, calls come from the whole dose curve; as a rule, active = well fitted curve in the direction sought with a large enough effect; inconclusive = small, poorly fitted or top-dose-only effect, or another doubt; inactive = no such curve, though single readings can be large; an effect the other way counts as inactive or inconclusive.

SMILES | GCN5L2 inh | TDP1 block | RECQ1 inh-1 | APE1 inh | LMNA splice mod | BLM helicase inh | RECQ1 inh-2 | others
C/C(=C\c1ccccc1)CN1CCN(c2ccccc2)CC1 | – | – | – | – | – | – | ·
Cc1ccc(C(=O)Nc2ccccc2C(=O)NC(Cc2ccccc2)C(=O)O)cc1 (configuration not stated) | – | – | – | – | ? | – | ·
O=C(Cc1cccs1)NC1C(=O)N2C(C(=O)[O-])=C(C[n+]3ccccc3)CSC12 (configuration not stated) | ? | 2.2µM | ? | · | ? | – | · | RECQ1 inh conf=?;ADP FP counter=6.3µM
COc1ccc(C2C3C=CCCC3(C)C(=O)N2Cc2ccccc2)cc1Cl (configuration not stated) | · | – | – | – | · | – | ·
Cn1c(N)c(C(=O)COC(=O)COc2cc(Cl)c(Cl)cc2Cl)c(=O)n(C)c1=O | – | – | · | – | · | · | ·
COC(=O)Nc1ccc(S(=O)(=O)N2CCCC(C(=O)N3CC(C)OC(C)C3)C2)cc1 (configuration not stated) | – | · | – | – | · | – | · | RECQ1 inh conf=–;ADP FP counter=–
CC1(C)CC(=O)C(N=Nc2cc(C(F)(F)F)ccc2Cl)=C(O)C1 | – | – | – | – | – | – | ·
O=C(OCC#CCSc1nnc(-c2cccc3ccccc23)o1)c1sc(Cl)c(Cl)c1Cl | · | – | · | · | · | · | ·
Nc1ccc(S(=O)(=O)N2CCN(S(=O)(=O)c3c(F)cccc3F)CC2)cc1 | · | – | · | · | · | · | ·
CC(C)C(NS(=O)(=O)c1cccc2nsnc12)C(=O)N1CCn2c1nc1ccccc12 (configuration not stated) | – | – | – | – | – | – | · | RECQ1 inh conf=–;ADP FP counter=?
Cc1ccc2nc(NC(=O)c3ccc(N4C(=O)CCC4=O)cc3)sc2c1 | – | – | – | – | · | – | ·
COc1cccc(-c2nnc3n2N=C(c2ccc(OC)cc2OC)CS3)c1 | · | – | – | – | · | – | ·
O=C(/C=C/c1ccc(O)c(O)c1)OCCc1ccccc1 | – | – | – | ? | ? | – | ·
Cc1ccc(SCC(CC(C)C)N2CCN(C)CCC2=O)cc1 (configuration not stated) | · | – | – | – | · | – | ·
CCOC(=O)C1=C(c2ccccc2)N=c2s/c(=C\c3ccc(O)cc3)c(=O)n2C1c1cccs1 (configuration not stated) | – | – | ? | – | ? | – | 16µM
O=C(O)/C=C/c1cnc2ccccc2c1 | – | – | – | – | · | – | ·
O=C(NC(Cc1ccccc1)C(=O)O)c1ccc(S(=O)(=O)N2CCCCC2)cc1 (configuration not stated) | –[0.501 µM] | – | – | – | – | – | · | RECQ1 inh conf=–;ADP FP counter=?
Cn1nnnc1SCC(=O)c1ccco1 | – | – | – | – | – | – | ·
Nc1nnc(-c2ccc3ccccc3c2)o1 | · | · | · | – | · | · | ·
O=C(Nc1ccc(S(=O)(=O)N2CCCCC2)cc1)c1ccc(CN2CCc3ccccc3C2)cc1 | – | – | ? | – | – | – | –
CC1CCCCC1NC(=S)NC(=O)c1ccccc1Br (configuration not stated) | – | – | 40µM | – | ? | – | –
Cn1c(N)c(C(=O)COC(=O)C2CC(O)CN2S(=O)(=O)c2ccc(Cl)cc2)c(=O)n(C)c1=O (configuration not stated) | – | – | – | – | · | – | · | RECQ1 inh conf=–;ADP FP counter=–
Cc1ccc(NC(=O)CN2C(=O)N/C(=C/c3ccc(N4CCOCC4)cc3)C2=O)cc1 | – | – | – | – | – | – | ·
COc1ccc(C(=O)NCCCN2CCOCC2)cc1S(=O)(=O)N1CCCc2ccccc21 | – | – | 40µM | – | · | – | –
CC(C)(C)OC(=O)Cc1nnc(-c2nc3ccccc3[nH]2)s1 | · | – | · | · | · | · | ·
SMILES | GCN5L2 inh | TDP1 block | RECQ1 inh-1 | APE1 inh | LMNA splice mod | BLM helicase inh | RECQ1 inh-2 | others
CC(C)n1c(=S)[nH]c2scc(-c3cccs3)c2c1=O | 18µM | – | 28µM | ? | · | – | ?
COc1ccc(C)cc1S(=O)(=O)Nc1ccncc1 | – | – | 20µM | – | · | – | –
Cc1cc(NS(=O)(=O)c2ccc(NC(=O)c3cc(-c4cccnc4)nc4ccc(Cl)cc34)cc2)no1 | – | – | – | – | – | – | ·
Cc1cccc(N2CCN(C(=O)Cc3ccc(-n4c(=O)[nH]c5ccsc5c4=O)cc3)CC2C)c1 (configuration not stated) | – | – | – | – | – | – | · | RECQ1 inh conf=–;ADP FP counter=–
Cc1cc(C)c2nc(-c3ccccn3)cc(C(=O)Nc3ccc(S(=O)(=O)Nc4cc(C)on4)cc3)c2c1 | ? | – | 25µM | ? | – | ? | ?
COc1cccc(/C=C/c2nc(C#N)c(N3CCCCC3)o2)c1 | – | – | · | · | · | – | ·
CCOc1ccccc1NC(=O)CN(C)S(=O)(=O)c1cnc[nH]1 | – | – | 16µM | – | – | – | – | RECQ1 inh conf=–;ADP FP counter=–
O=C(O)CCC(=O)Nc1nc2nccc(-c3ccccc3)n2n1 | – | – | – | ? | · | – | · | RECQ1 inh conf=?;ADP FP counter=–
O=C(O)/C=C/C(=O)N1Cc2cc3ccccc3nc2C1 | – | 35µM | ? | – | · | – | –
COc1ccc(Cl)c(Cn2cnc3c(cnn3C(C)(C)C)c2=O)c1 | · | · | · | – | · | · | ·
CC(C)(C)NS(=O)(=O)c1ccc2nc(NC(=O)c3ccc(N4C(=O)CCC4=O)cc3)sc2c1 | – | – | – | – | – | – | · | RECQ1 inh conf=–;ADP FP counter=–
O=C(Cn1nnc2ccccc2c1=O)N[C@@H](Cc1c[nH]c2ccccc12)C(=O)O | – | – | – | – | – | – | · | RECQ1 inh conf=–;ADP FP counter=–
